According to PubChem BioAssay AID1347434 (National Center for Advancing Translational Sciences (NCATS), 2020):
Screen size: about 1,200 compounds; about 30 (2%) were called active. Another 23% or so got no clear call; they are omitted. The call rests on the fitted dose curve; in most records, active means well fitted inhibition curve with a large enough effect; inconclusive means small, poorly fitted or top-dose-only effect; inactive means flat fitted curve, though single readings scatter. The list comes from a sample in which actives are over-represented; it also holds similar structures and randomly drawn compounds.

Each compound was assayed against Single-stranded DNA cytosine deaminase (Homo sapiens) (UniProt Q9GZX7) (assay: Confirmatory qHTS assay for inhibitors of Activation Induced Cytidine Deaminase (AID): AID signals). Settings: recombinant AID, FRET deamination/UDG coupled fluorescence, 4 h; series mostly up to 115 µM.
How it was run: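 Read 1 (AID) was measured at 540 ex/590 em after a 30 min NaOH step. The reaction was AID (1 uM, 4/3x stock) with UDG, compound at final 7.32 nM - 114 uM for 10 min, then DJC20/DJC23 substrate for 4 hr at room temperature. A UDG read at 560/665 serves as counterscreen.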
Potency means the concentration at half of the fitted maximal effect.

Single-stranded DNA cytosine deaminase (Homo sapiens), sequence (Q9GZX7 whole entry, looked up): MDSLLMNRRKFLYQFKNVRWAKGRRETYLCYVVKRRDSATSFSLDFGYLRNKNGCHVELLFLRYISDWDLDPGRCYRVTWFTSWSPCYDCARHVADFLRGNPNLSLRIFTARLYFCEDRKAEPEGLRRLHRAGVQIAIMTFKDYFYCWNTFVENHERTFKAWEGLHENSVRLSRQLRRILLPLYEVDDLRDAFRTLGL

Potency, inactive:
Cc1cccc(CCNc2ncnc3onc(-c4ccc(Cl)cc4)c23)c1
COc1cccc(-n2c(-c3cccc(F)c3)nc3c(cnn3-c3ccc(C)cc3)c2=O)c1
CCCCSCCCNC(=O)c1cn(CC)c2ccc(S(=O)(=O)N(C)C3CCCCC3)cc2c1=O
Cc1ccc(C)c(Cn2nc(-c3cc(C)ccc3C)ccc2=O)c1
COc1ccccc1C(=O)Oc1c(Sc2ccccc2)c(C)nn1-c1ccccc1
CCOC(=O)C1=C(CN2CCN(c3cc(C)ccc3C)CC2)NC(=O)NC1c1ccccc1 (stereo unspecified)
CCc1ccc(CN(Cc2ccco2)c2cnc(S(C)(=O)=O)nc2C(=O)Nc2ccc(C)c(Cl)c2)cc1
Cn1nc(-c2ccc(C(=O)Nc3ccc(F)cc3)cc2)c2ccccc2c1=O
Cc1ccc(C2CCN(C(=O)c3cnn(-c4cccc(Cl)c4)c3C3CCN(C(=O)OC(C)(C)C)CC3)C2)cc1 (stereo unspecified)
CCC(=O)Oc1c(Sc2ccc(Cl)cc2)c(C)nn1-c1ccccc1
Cc1ccc(C2=NN(CC(=O)NCCCN(CC(C)C)CC(C)C)C(=O)CC2)cc1
Cc1ccc(Cn2cc(S(=O)(=O)c3ccc(C)cc3)c(=O)c3cc(F)c(N4CCCC4)cc32)cc1
CCc1nnc(SCc2cccc(F)c2)c2cc3sc(C)cc3n12
Cc1cccc(N2CCN(C(=O)CS(=O)(=O)Cc3nc(-c4ccccc4C)oc3C)CC2C)c1 (stereo unspecified)
Cc1cccc(CSc2ccc3nnc(CCNS(=O)(=O)c4ccccc4)n3n2)c1
COc1ccc(C2C=C(c3ccccc3)Nc3nc(NS(=O)(=O)c4ccccc4)nn32)cc1 (stereo unspecified)
Cc1nc2c(-c3ccccc3)c(C)nn2c(C)c1CCC(=O)N1CCN(c2ccccc2)CC1
CCc1ccc(CNC(=O)C(CC)n2nc(C)c3c(C)n(-c4ccccc4)nc3c2=O)cc1 (stereo unspecified)
Cc1ccc(C)c(N(C)C(=O)C2CCN(c3ncnc4c3nc3n4CCCCC3)CC2)c1
O=C(c1noc2c1CCCCC2)N1CCN(c2ccc(Cl)cc2)CC1
CC1=Nc2cc(C(=O)N3CCC(C)CC3)ccc2Sc2ccc(Cl)cc21
CCN(CC)CCCNC(=O)c1ccc2c(c1)sc1nc(-c3ccc(C)cc3)cn12
CCCCOc1ccc(C(=O)NCC(c2ccc(Cl)cc2)N2CCOCC2)cc1 (stereo unspecified)
COc1ccccc1C(=O)NCCn1cc(SCc2ccccc2Cl)c2ccccc21
CCc1ccccc1NC(=O)CN(c1ccccc1OC)S(=O)(=O)c1ccc(C)cc1
Cc1cccc(C)c1OCC(=O)N(Cc1ccco1)Cc1ccco1
CCc1ccc(NC(=O)c2ccc3c(O)c(S(=O)(=O)c4ccccc4)c(=O)[nH]c3c2)cc1
CCc1cccc(-n2c(C)nc3c(cnn3-c3ccc(C)c(C)c3)c2=O)c1
Cc1ccccc1CSc1nc2nc(C)c(Cc3ccccc3)c(C)n2n1
CCc1ccc(CN(Cc2ccco2)C(=O)c2ccc(C)cc2)cc1
Cc1cc(-c2ccc(C)c(S(=O)(=O)N3CCCC(C)C3)c2)on1 (stereo unspecified)
CC(C)c1ccc(S(=O)(=O)c2cnc(SCC(=O)Nc3cccc(C(F)(F)F)c3)nc2N)cc1
COc1cccc(CNC(=O)c2oc3c(c2C)-c2nn(Cc4cccc(Cl)c4)cc2CC3)c1OC
O=C(NCCc1ccccc1)c1sc2ncccc2c1-n1cccc1
COc1ccc(C)cc1NC(=O)c1c(C)oc2ncn(CC(C)C)c(=O)c12
Cc1cccc(C)c1NC(=O)CS(=O)(=O)c1nc(-c2ccc(Cl)cc2)cn1-c1ccccc1
CCc1nc2ccc(C(=O)N3CCN(c4ccc(Cl)cc4)CC3)cc2nc1CC
CCc1ccc(CNC(=O)c2cnc3sc(N(CC)CC)nn3c2=O)cc1
COc1ccccc1C(=O)Nc1ccc(C(=O)OCc2cc(=O)n3nc(C)sc3n2)cc1
CCN(CC)c1cc(C)c2cc(NC(=O)c3cccc(OC)c3)ccc2n1

Potency, active:
Cc1cc2c(C(C)C)c(O)c(O)c(C=O)c2c(O)c1-c1c(C)cc2c(C(C)C)c(O)c(O)c(C=O)c2c1O 31.6 µM
O=C1C(SCCO)=C(SCCO)C(=O)c2ccccc21 14.1 µM
CCN(CC)CCNC(=O)c1ccc2c(=O)n3nc(Nc4cccc(Cl)c4C)sc3nc2c1 50.1 µM
Cc1ccc(NC(=O)CSc2ncc(S(=O)(=O)c3ccc(C(C)C)cc3)c(=O)[nH]2)cc1C 31.6 µM
Cc1ccc(C(=O)Nc2ccc(S(=O)(=O)O)c3cc(S(=O)(=O)O)cc(S(=O)(=O)O)c23)cc1NC(=O)c1cccc(NC(=O)Nc2cccc(C(=O)Nc3cc(C(=O)Nc4ccc(S(=O)(=O)O)c5cc(S(=O)(=O)O)cc(S(=O)(=O)O)c45)ccc3C)c2)c1 1.12 µM
CCOC(=O)c1ccc(-n2c(N)c(C(=O)OC)c3nc4ccccc4nc32)cc1 25.1 µM
